# Measured values taken from PubChem BioAssay (NCI).
# The panel holds about 83,000 compounds, 20% with a hit somewhere; the sample as a whole holds those more often.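 Note: values are percent growth. 100 is the growth of untreated cells, values between 100 and 0 indicate rising inhibition; between -100 and 0 indicates cell death.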 Values without a mark were called inactive. Calls of active or inactive are those of the source. Rule for the calls: active = growth percent below 10; inactive = the rest.
# Test system: UACC-257 melanoma
# Assay: NCI-60 one-dose screen, 48 h (100 = growth as untreated, 0 = no growth, -100 = all killed)
# Details: 10 µM unless noted
row,SMILES,growth
1,CC1(C)C(N(O)C(=O)Nc2ccc(Cl)cc2)N(c2ccc(Cl)cc2)C(=O)N1CC(=O)N/N=C/C=C/c1ccc([N+](=O)[O-])o1 (stereo not drawn),-33.7% (active)
2,Oc1ccc(-c2cnc(-c3ccccc3)[nH]2)c(O)c1,-22.6% (active)
3,NC(N)=N/N=C\c1cccc(OCc2ccccc2)c1,70.8%
4,CCCCn1c(-c2ccc(F)cc2)nc2cc(OC)c(OC)cc2c1=O,-32.2% (active)
5,O=C(Nc1ccccc1)C(CCCCN1C(=O)c2ccccc2C1=O)N1C(=O)c2ccccc2C1=O (stereo not drawn),106%
6,Cc1[nH]n(C(=O)c2ccncc2)c(=O)c1N=Nc1ccc(O)c(C(=O)O)c1,-14.1% (active)
7,COc1cc2c(cc1OC)C(=O)OC2,13.3%
8,Cc1cc2nc3c(=O)[nH]c(=O)nc-3n(CC=O)c2cc1C,159%
9,COC(=O)C1(C)COP(=O)(NC23CC4CC(CC(C4)C2)C3)OC1 (stereo not drawn),101%
10,Cc1nc([C@H]2CC[C@H]3[C@@H]4CCC5=CC(=O)CC[C@]5(C)[C@H]4CC[C@]23C)cs1,39.2%
11,O=C1OCC2=C1C(c1cccc(Br)c1)c1cc3c(cc1N2CCO)OCCO3 (stereo not drawn),49%
12,C=CCn1c(SCC(=O)Nc2ccc(C(=O)/C=C/c3ccc(Cl)cc3)cc2)nnc1-c1ccc(Cl)cc1,99%
13,CCc1ccc2c(c1)N(CCO)C1=C(C(=O)OC1)C2c1cccc(Cl)c1 (stereo not drawn),62.2%
14,COc1ccc2c(c1)N(CCO)C1=C(C(=O)OC1)C2c1cccc(Br)c1 (stereo not drawn),60%
15,COC(=O)c1cc2oc(/C=N/NC(=O)c3cc4oc(-c5cccc(C(F)(F)F)c5)cc4[nH]3)cc2n1Cc1ccccc1,-29.3% (active)
16,CCCCCCCCCCC(C(O)c1ccccc1)N1CCCCC1 (stereo not drawn),-1.19% (active)
17,CC(=O)[C@@]1(O)[C@H](C)C[C@H]2[C@@H]3C=C(C)C4=Cc5c(cnn5-c5ccccc5)C[C@]4(C)[C@H]3[C@@H](O)C[C@@]21C,54.6%
18,CCOc1c(C#N)c2c(N)ncnc2n1C1OC(CO)C(O)C1O (stereo not drawn),83.5%
19,CCNS(=O)(=O)c1ccc(C)cc1,107%
20,COc1ccc(C2C3=C(COC3=O)N(CCO)c3cc(OC)c(OC)cc32)cc1 (stereo not drawn),116%

row,SMILES,growth
1,CCCCN(CCCC)CCC(=O)c1ccc(OC)c2ccccc12,86.4%
2,Cc1ccccc1CNc1ncnc2[nH]ncc12,107%
3,O=C1OC(c2ccc(-c3ccccc3)cc2)=C/C1=C/c1c(Cl)cccc1Cl,-33.6% (active)
4,NC(N)=N/N=C\c1ccc(OCc2ccccc2)cc1,90.4%
5,Fc1ccc(-c2nnc(N3CCOCC3)c3ccccc23)cc1,94.7%
6,CC1=NN(c2cccc(S(N)(=O)=O)c2)C(=O)C1,124%
7,CCc1ccc2c(c1)N(CCO)C1=C(C(=O)OC1)C2c1cccc(Br)c1 (stereo not drawn),63.4%
8,Fc1ccc2nc(-c3ccc(-c4noc(-c5ccc(Cl)cc5)n4)cc3)[nH]c2c1,101%
9,Cc1cccc(C(=O)O)n1,105%
10,COc1ccc(Nc2ncccc2C(=O)NCc2cn(Cc3cc(OC)cc(OC)c3)nn2)cc1,98.1%
11,CN(C)c1ccc(C(c2ccccc2)c2ccc(N(C)C)cc2)cc1,98.1%
12,COc1ccc(/C=C2\CCCC3=C2N=C2SC(C)=NN2C3c2ccc(OC)c(OC)c2)cc1OC (stereo not drawn),51.9%
13,Cn1c(=O)c2[nH]c(Cc3ccc4c(c3)OCO4)nc2n(C)c1=O,111%
14,O=C1OCC2=C1C(c1ccc(Cl)c(Cl)c1)c1cc3c(cc1N2CCO)CCC3 (stereo not drawn),60.2%
15,COc1cc(C2C=C(C)N=C3SC=NN32)cc(OC)c1OC (stereo not drawn),94.8%
16,Cc1cc(O)ccc1C1=NN(c2ccc(S(N)(=O)=O)cc2)C(=O)CC1,59.7%
17,NC(=Nc1ccccc1)SCCCSC(N)=Nc1ccccc1,108%
18,CC(=O)Nc1ccc(Cl)cc1Cl,124%
19,NS(=O)(=O)c1ccc(N2N=C(c3ccc(Br)cc3)CC2c2cn(-c3ccccc3)nc2-c2ccc(Cl)cc2)cc1 (stereo not drawn),96.7%

# Test system: M14 melanoma
# Assay: as above
# Details: 10 µM unless noted
row,SMILES,growth
1,CC1(C)C(N(O)C(=O)Nc2ccc(Cl)cc2)N(c2ccc(Cl)cc2)C(=O)N1CC(=O)N/N=C/C=C/c1ccc([N+](=O)[O-])o1 (stereo not drawn),-65.6% (active)
2,Oc1ccc(-c2cnc(-c3ccccc3)[nH]2)c(O)c1,119%
3,NC(N)=N/N=C\c1cccc(OCc2ccccc2)c1,59.7%
4,CCCCn1c(-c2ccc(F)cc2)nc2cc(OC)c(OC)cc2c1=O,127%
5,O=C(Nc1ccccc1)C(CCCCN1C(=O)c2ccccc2C1=O)N1C(=O)c2ccccc2C1=O (stereo not drawn),105%
6,Cc1[nH]n(C(=O)c2ccncc2)c(=O)c1N=Nc1ccc(O)c(C(=O)O)c1,114%
7,COc1cc2c(cc1OC)C(=O)OC2,119%
8,Cc1cc2nc3c(=O)[nH]c(=O)nc-3n(CC=O)c2cc1C,109%
9,COC(=O)C1(C)COP(=O)(NC23CC4CC(CC(C4)C2)C3)OC1 (stereo not drawn),104%
10,Cc1nc([C@H]2CC[C@H]3[C@@H]4CCC5=CC(=O)CC[C@]5(C)[C@H]4CC[C@]23C)cs1,74.1%
11,O=C1OCC2=C1C(c1cccc(Br)c1)c1cc3c(cc1N2CCO)OCCO3 (stereo not drawn),14.6%
12,C=CCn1c(SCC(=O)Nc2ccc(C(=O)/C=C/c3ccc(Cl)cc3)cc2)nnc1-c1ccc(Cl)cc1,95.5%
13,CCc1ccc2c(c1)N(CCO)C1=C(C(=O)OC1)C2c1cccc(Cl)c1 (stereo not drawn),4.38% (active)
14,COc1ccc2c(c1)N(CCO)C1=C(C(=O)OC1)C2c1cccc(Br)c1 (stereo not drawn),8.81% (active)
15,COC(=O)c1cc2oc(/C=N/NC(=O)c3cc4oc(-c5cccc(C(F)(F)F)c5)cc4[nH]3)cc2n1Cc1ccccc1,121%
16,CCCCCCCCCCC(C(O)c1ccccc1)N1CCCCC1 (stereo not drawn),-63.8% (active)
17,CC(=O)[C@@]1(O)[C@H](C)C[C@H]2[C@@H]3C=C(C)C4=Cc5c(cnn5-c5ccccc5)C[C@]4(C)[C@H]3[C@@H](O)C[C@@]21C,43.7%
18,CCOc1c(C#N)c2c(N)ncnc2n1C1OC(CO)C(O)C1O (stereo not drawn),35%
19,CCNS(=O)(=O)c1ccc(C)cc1,106%
20,COc1ccc(C2C3=C(COC3=O)N(CCO)c3cc(OC)c(OC)cc32)cc1 (stereo not drawn),108%

row,SMILES,growth
1,CCCCN(CCCC)CCC(=O)c1ccc(OC)c2ccccc12,104%
2,Cc1ccccc1CNc1ncnc2[nH]ncc12,103%
3,O=C1OC(c2ccc(-c3ccccc3)cc2)=C/C1=C/c1c(Cl)cccc1Cl,105%
4,NC(N)=N/N=C\c1ccc(OCc2ccccc2)cc1,81.5%
5,Fc1ccc(-c2nnc(N3CCOCC3)c3ccccc23)cc1,93.9%
6,CC1=NN(c2cccc(S(N)(=O)=O)c2)C(=O)C1,95.3%
7,CCc1ccc2c(c1)N(CCO)C1=C(C(=O)OC1)C2c1cccc(Br)c1 (stereo not drawn),10.8%
8,Fc1ccc2nc(-c3ccc(-c4noc(-c5ccc(Cl)cc5)n4)cc3)[nH]c2c1,107%
9,Cc1cccc(C(=O)O)n1,108%
10,COc1ccc(Nc2ncccc2C(=O)NCc2cn(Cc3cc(OC)cc(OC)c3)nn2)cc1,98.7%
11,CN(C)c1ccc(C(c2ccccc2)c2ccc(N(C)C)cc2)cc1,93%
12,COc1ccc(/C=C2\CCCC3=C2N=C2SC(C)=NN2C3c2ccc(OC)c(OC)c2)cc1OC (stereo not drawn),19.8%
13,Cn1c(=O)c2[nH]c(Cc3ccc4c(c3)OCO4)nc2n(C)c1=O,107%
14,O=C1OCC2=C1C(c1ccc(Cl)c(Cl)c1)c1cc3c(cc1N2CCO)CCC3 (stereo not drawn),12.1%
15,COc1cc(C2C=C(C)N=C3SC=NN32)cc(OC)c1OC (stereo not drawn),109%
16,Cc1cc(O)ccc1C1=NN(c2ccc(S(N)(=O)=O)cc2)C(=O)CC1,29.7%
17,NC(=Nc1ccccc1)SCCCSC(N)=Nc1ccccc1,95.6%
18,CC(=O)Nc1ccc(Cl)cc1Cl,102%
19,NS(=O)(=O)c1ccc(N2N=C(c3ccc(Br)cc3)CC2c2cn(-c3ccccc3)nc2-c2ccc(Cl)cc2)cc1 (stereo not drawn),83.7%
